Test results taken from PubChem BioAssay.
Values without a mark were called inactive.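 Rule for the calls: active = fluorescence slope higher than the sample average by over 3 SD (cut at about -0.22 in these data, passing the limit was not always enough); inactive = the rest.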

Each compound was assayed against Voltage-gated potassium channel subunit beta-2 (Rattus norvegicus) (UniProt P62483) (assay: KvBeta enzyme negative modulators, primary screen, biochemical, NADPH fluorescence (AID 622;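 note: slope of raw intensity against log time taken from 70 to 1610 s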)). Details: recombinant KvBeta, 4-cyanobenzaldehyde reduction, at 10 µM, stronger effect = higher value.
Voltage-gated potassium channel subunit beta-2 (Rattus norvegicus), sequence (P62483 whole entry, looked up): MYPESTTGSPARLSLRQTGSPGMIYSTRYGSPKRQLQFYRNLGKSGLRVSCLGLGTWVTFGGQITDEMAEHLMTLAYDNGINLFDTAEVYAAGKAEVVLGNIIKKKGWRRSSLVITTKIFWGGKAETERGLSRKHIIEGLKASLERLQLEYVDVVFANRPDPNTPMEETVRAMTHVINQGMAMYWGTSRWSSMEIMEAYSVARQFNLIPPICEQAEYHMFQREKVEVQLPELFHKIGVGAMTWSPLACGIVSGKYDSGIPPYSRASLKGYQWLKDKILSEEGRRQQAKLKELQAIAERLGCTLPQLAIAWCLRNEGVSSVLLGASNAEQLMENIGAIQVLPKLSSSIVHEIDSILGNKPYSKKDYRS

| SMILES | fluorescence slope |
| --- | --- |
| CC(=O)Nc1cccc(OCC(O)Cn2cnc3ccccc32)c1 (configuration not stated) | -0.674 |
| Cc1ccc(N2CCN(CCc3nc4cc(NS(C)(=O)=O)ccc4n3C)CC2)cc1 | -0.531 |
| COc1cc2c(cc1OC)C(c1cccnc1)CC(=O)N2 (configuration not stated) | -0.513 |
| COc1ccc(S(=O)(=O)N2CCCC(C(=O)N3CCCCCC3)C2)cc1 (configuration not stated) | -0.403 |
| COCCCNC(=O)CSc1ccc(Cl)cc1 | -0.377 |
| CCOc1cc(C(=O)N(C)Cc2cc3ccccc3[nH]c2=O)cc(OCC)c1OCC | -0.325 |
| CCOC(=O)CN1CC23C=CC(O2)C(C(=O)NC2CCCC2)C3C1=O (configuration not stated) | -0.576 |
| O=C(CN1C(=O)c2ccccc2C1=O)Nc1ccccc1C(=O)N1CCCC1 | -0.594 |
| CCOC(=O)CSC1=C(C#N)C(c2ccc(C)o2)CC(=O)N1 (configuration not stated) | -0.511 |
| CCCSc1nc2c(cnn2-c2ccc(C)cc2)c(=O)[nH]1 | -0.545 |
| Cc1cc(C(=O)N2CCN(c3ncccn3)CC2)cs1 | -0.591 |
| Cc1cc(NC(=O)CSc2nc(CCC3CCCC3)nc3ccccc23)no1 | -0.449 |
| CCCC(CCC)C(=O)NCCN1CCOCC1 | -0.494 |
| CC(=O)NC(Cc1c[nH]c2ccccc12)C(=O)OCC(=O)Nc1cc(C)on1 (configuration not stated) | -0.376 |
| COc1ccccc1OCC(=O)NCC1CCCCC1 | -0.413 |
| CC1(C)CC(=O)c2sc(NS(C)(=O)=O)nc2C1 | -0.533 |
| CSC1=NCCN1C(=O)c1ccc(S(=O)(=O)N2CCCC2)cc1 | -0.592 |
